Experimental data: PubChem BioAssay AID624354 (Sanford-Burnham Center for Chemical Genomics, 2012)
Among all 360,000 compounds or so, about 3,800 (1.1%) were called active. The entries come from a sample that favours actives as a whole. Unmarked numbers belong to inactive results.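 Rule for the calls: active = compounds causing at least 50% loss of cell viability in the single-dose screen, relative to plate controls; inactive = the rest.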

Assay: viability loss with TRAIL in NB7+C8 cells, primary screen, TRAIL sensitizer project, cell-based, ATPlite luminescence (AID 624354)
Details: at 10 µM, hits give high values

Compound | inhibition (viability loss, TRAIL sensitization)
CC1(C)CC(N2CCN(C(c3ccccc3)c3ccccc3)CC2)=CC(=[N+]2CCCCC2)C1 | 53.6% (active)
O=C(COC(=O)/C=C/c1ccc(OC(F)F)cc1)NC1CCCCC1 | -8.42%
COc1ccc(-c2noc(CNC(=O)C(C)Oc3ccccc3)n2)cc1 (stereo not given) | -4.7%
O=C(COc1cccc(F)c1)Oc1ccc(C(=O)c2ccccc2)cc1 | 7.92%
O=C(NCCc1ccccc1Cl)C1CCC(=O)N(CCCc2ccccc2)C1 (stereo not given) | 6.8%
Cc1cccc(N2Cc3ccccc3C2=NC(=O)c2ccc(Cl)nc2)c1 | 4.62%
CC(C)C(NC(=O)C1CCC(C(C)(C)C)CC1)C(=O)NCCCN1CCCCC1 (stereo not given) | 8.66%
Cc1c(Br)c([N+](=O)[O-])nn1CC(=O)N1CCN(Cc2ccccc2)CC1 | -5.96%
O=C(CSc1c2c(nc3ccc(Cl)cc13)CCCC2)NCc1ccco1 | 7.83%
Cc1ccc(N(Cc2cc(=O)[nH]c3ccccc23)C(=O)CCl)cc1 | 92.9% (active)
CC1(C(=O)NS(=O)(=O)c2ccccc2)CCN1C(=O)Cc1ccc(-c2ccccc2)cc1 (stereo not given) | 4.55%
Cc1noc(C)c1COC(=O)COc1ccc(-c2ccccc2)cc1 | -21.6%
Cc1c(C(=O)NCCN(C)C)oc2ccc(S(=O)(=O)N3CCCC3)cc12 | -7.61%
COc1cc(C(=O)N2CCOC23CCN(Cc2ccccc2)CC3)cc(OC)c1OC | -0.803%
O=C(Nc1ccc2c(c1)OCCO2)C(C1CC1)N1CCC(Cc2ccccc2)CC1 (stereo not given) | 1.75%
O=C(CCl)N(Cc1cccc([N+](=O)[O-])c1)c1cccc(Cl)c1 | 92.3% (active)
Cc1csc(NC(=O)CSc2ccc(-c3ccc(F)cc3)nn2)n1 | -13.9%
Cc1cc2cc3c(cc2nc1SCC(=O)Nc1c(C)cccc1C)CCC3 | 3.78%
COc1cc(/C=N/N=C(\N)c2nonc2N)cc(OC)c1OC | 36.5%
CCOC(=O)c1c(NC(=O)CCl)sc(C(=O)N(CC)CC)c1C | 92.5% (active)
COc1cccc(-c2cc3nc(NCCOc4ccccc4Cl)n(C)c(=O)c3s2)c1 | -1.03%
COc1ccc(N(C)S(=O)(=O)c2cccc3nsnc23)cc1 | -0.348%
Cc1nc(Cl)c2oc3ccccc3c2n1 | 69.6% (active)
CN(CC(=O)Nc1c(Cl)cccc1Cl)C(=O)c1ccncc1 | -1.41%
CCCc1cc(C(=O)Nc2ccc(C(=O)OC)cc2)cs1 | -5.01%
Cc1cccc(NS(=O)(=O)c2cccc(C(=O)NNC(=O)c3ccccc3O)c2)c1 | 24.7%
ClC1(Cl)CC1CSc1ncn[nH]1 (stereo not given) | -13.6%
CSCc1ccc(C(=O)Nc2cc(C)cc(C)c2)cc1 | 66.6% (active)
CCC(=O)Nc1nnc(S(=O)(=O)N2CCCc3ccccc32)s1 | 18.7%
C=CCn1c(C)cc(C2=NNC(=NCC)SC2)c1C | 92.8% (active)
